Activity calls are given as the source filed them. A call without a number means that no potency is given here. Unless noted, the call rests on the fitted dose curve.

KiSS-1 receptor (Homo sapiens), sequence (Q969F8 whole entry, looked up): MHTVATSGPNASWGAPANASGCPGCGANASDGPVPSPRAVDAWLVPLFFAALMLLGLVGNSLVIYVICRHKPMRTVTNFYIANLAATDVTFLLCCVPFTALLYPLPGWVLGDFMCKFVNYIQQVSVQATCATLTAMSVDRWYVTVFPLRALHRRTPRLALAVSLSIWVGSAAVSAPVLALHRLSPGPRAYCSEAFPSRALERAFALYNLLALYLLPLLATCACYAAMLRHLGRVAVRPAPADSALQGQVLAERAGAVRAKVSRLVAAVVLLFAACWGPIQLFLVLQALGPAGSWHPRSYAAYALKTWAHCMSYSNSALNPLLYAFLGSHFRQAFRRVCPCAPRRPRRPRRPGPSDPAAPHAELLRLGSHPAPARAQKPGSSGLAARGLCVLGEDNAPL

For one test, the target named is KiSS-1 receptor (Homo sapiens) (UniProt Q969F8). As to the kind of experiment: Human kisspeptin (KISS1R) small molecule agonists, calcium flux assay in KISS1R-HEK293 cells (AID 1920064; active means well fitted activation curve with a large enough effect in the repeat runs). Conditions: KISS1R-HEK293, calcium flux fluorescence, agonist; series mostly up to 76.8 µM. The procedure, abridged:
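Agonist activity is monitored as intracellular calcium rise in engineered HEK293 cells carrying human KISS1R. Cells are dye-loaded for 1 h at 37 C before compound addition, and fluorescence is recorded for 3 min.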
In general terms: Calcium assays in cells follow changes in intracellular calcium, usually with a dye or a luminescent sensor.
`CCN(CC)C(=O)N[C@@H]1C=C2c3cccc4[nH]cc(c34)C[C@@H]2N(C)C1`: the Potency entry was “inactive”.
For the compound `O=[N+]([O-])c1ccc2c3c(cccc13)CC2`, the Potency result is “inactive”.
In the case of `CCCN(CCC)C(=O)Cc1c(-c2ccc(Cl)cc2)nc2ccc(Cl)cn12`, the Potency entry is “inactive”.
For the compound `CC(C)[C@H](C(=O)O[C@H](C#N)c1cccc(Oc2ccccc2)c1)c1ccc(Cl)cc1`, the Potency entry was “inactive”.
In the case of `CCC(C(N)=O)N1CCCC1=O` (stereo not given), the Potency entry was “inactive”.
On the same count and under the same terms, in the case of `CCOC(=O)C(Cl)Cc1cc(-n2nc(C)n(C(F)F)c2=O)c(F)cc1Cl` (stereo not given) it was “inactive”.
As for `CCO/N=C(\CC)C1=C(O)CC(c2c(C)cc(C)cc2C)CC1=O` (stereo not given), the Potency result is “inactive”.
Turning to `Oc1ccc2ccc3cccc4ccc1c2c34`, the Potency result was “inactive”.
With `O=C(O)CCCCCCNC1c2ccccc2CCc2ccccc21`, the Potency result was “inactive”.
On the same count and under the same terms, in the case of `COP(=O)(OC)O/C(=C\Cl)c1cc(Cl)c(Cl)cc1Cl` it was “inactive”; in that of `CS(=O)(=O)c1ccc(C(=O)C2C(=O)CCCC2=O)c(Cl)c1COCC(F)(F)F`, “inactive”.
`O=C(N/N=C/c1ccc([N+](=O)[O-])o1)c1cc([N+](=O)[O-])cc([N+](=O)[O-])c1O`: the Potency result is “inactive”.
Regarding `CCCCC(=O)Cl`, the Potency entry was “inactive”.
Take `COC(=O)C(C)N(C(=O)c1ccco1)c1c(C)cccc1C` (stereo not given): the Potency entry is “inactive”.
Consider `COc1cnc(OC)n2nc(NS(=O)(=O)c3c(OCC(F)F)cccc3C(F)(F)F)nc12`, for which the Potency entry was “inactive”.
With `COC1=CC(=O)O[C@@H](CCc2ccccc2)C1`, the Potency result was “inactive”.
Same read-out and setting: in the case of `O=C1C(Cl)C(CCl)CN1c1cccc(C(F)(F)F)c1` (stereo not given) it was “inactive”; in that of `ClC(Cl)C(Cl)Cl`, “inactive”; in that of `CCCCCCCC(=O)Cl`, “inactive”.
With `O=[N+]([O-])c1cc([N+](=O)[O-])c2ccccc2c1`, the Potency result is “inactive”.
`CCCCCCCCCCCCN(C)C`: the Potency result was “inactive”.
In the case of `C=CC[C@]1(O)CC[C@H]2[C@@H]3CCC4=CC(=O)CCC4=C3C=C[C@@]21C`, the Potency entry was “inactive”.
For `Cc1cccc2sc3nncn3c12`, the Potency entry was “inactive”.
Take `CCCCC(CC)COC(=O)OOC(C)(C)C` (stereo not given): the Potency entry was “inactive”.
For the compound `CCOP(=O)(OCC)O/C(=C/Cl)c1ccc(Cl)cc1Cl`, the Potency entry is “inactive”.
Turning to `CNNC`, the Potency result was “inactive”.
Regarding `C=C(Cl)CSC(=S)N(CC)CC`, the Potency result is “inactive”.
Take `O=C(CBr)Nc1ccc(Cl)cc1C(=O)c1ccccc1F`: the Potency result was “inactive”.
Regarding `Nc1ccc(Cl)cc1C(=O)c1ccccc1F`, the Potency entry is “inactive”.
Same read-out and setting: to `COc1ccc(C=O)cc1O` belongs “inactive”.
On to `C[C@]12C=CC(=O)C=C1CC[C@@H]1[C@@H]2CC[C@@]2(C)[C@H]1CC[C@]2(C)O`, for which the Potency entry is “inactive”.
Regarding `COc1cc(CC(C)N)c(OC)cc1Br` (stereo not given), the Potency entry is “inactive”.
For `N#CCCl`, the Potency result is “inactive”.
As to `CCCCCCCCCCCCCN1CC(C)OC(C)C1` (stereo not given), the Potency entry was “inactive”.
Same read-out and setting: in the case of `CCN(CC)c1c([N+](=O)[O-])cc(C(F)(F)F)c(N)c1[N+](=O)[O-]` it was “inactive”.
As to `Cc1cccc(OP(=O)(Oc2cccc(C)c2)Oc2cccc(C)c2)c1`, the Potency entry is “inactive”.
Regarding `O=C(Nc1ccc2[nH]ccc2c1)c1cc2cc(F)ccc2n1Cc1cccc(F)c1`, the Potency entry was “inactive”.
On to `CSc1ccc(C(=O)C(C)(C)N2CCOCC2)cc1`, for which the Potency entry was “inactive”.
Regarding `NC1=NC(=O)C(c2ccccc2)O1` (stereo not given), the Potency entry was “inactive”.
Turning to `COP(=S)(OC)Oc1c(Cl)cc(C)cc1Cl`, the Potency entry is “inactive”.

Test system in another test: not listed separately
As to the kind of experiment: G protein-coupled receptor (GPCR) small molecule agonists, calcium flux assay: HEK293 wild type cell line counter screen (AID 1920065). Conditions: HEK293 WT calcium flux, fluorescence, agonist mode; series mostly up to 57.6 µM. The procedure, abridged: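 Seed cells, incubate 18 h (37 C, 5% CO2); add calcium dye, 1 h at 37 C; pin-transfer compounds, ATP control or DMSO; read fluorescence 480/540 nm each second for 3 min.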
For the compound `CCN(CC)C(=O)N[C@@H]1C=C2c3cccc4[nH]cc(c34)C[C@@H]2N(C)C1`, the Potency entry was “inactive”.
As to `O=[N+]([O-])c1ccc2c3c(cccc13)CC2`, the Potency entry was “inactive”.
For `CCCN(CCC)C(=O)Cc1c(-c2ccc(Cl)cc2)nc2ccc(Cl)cn12`, the Potency entry is “inactive”.
Same read-out and setting: in the case of `CC(C)[C@H](C(=O)O[C@H](C#N)c1cccc(Oc2ccccc2)c1)c1ccc(Cl)cc1` it was “inactive”; in that of `CCC(C(N)=O)N1CCCC1=O` (stereo not given), “inactive”.
On the same count and under the same terms, in the case of `CCOC(=O)C(Cl)Cc1cc(-n2nc(C)n(C(F)F)c2=O)c(F)cc1Cl` (stereo not given) it was “inactive”.
Still for that read-out and setting: in the case of `CCO/N=C(\CC)C1=C(O)CC(c2c(C)cc(C)cc2C)CC1=O` (stereo not given) it was “inactive”; in that of `Oc1ccc2ccc3cccc4ccc1c2c34`, “inactive”; in that of `O=C(O)CCCCCCNC1c2ccccc2CCc2ccccc21`, “inactive”.
`COP(=O)(OC)O/C(=C\Cl)c1cc(Cl)c(Cl)cc1Cl`: the Potency result was “inactive”.
For `CS(=O)(=O)c1ccc(C(=O)C2C(=O)CCCC2=O)c(Cl)c1COCC(F)(F)F`, the Potency entry is “inactive”.
Consider `O=C(N/N=C/c1ccc([N+](=O)[O-])o1)c1cc([N+](=O)[O-])cc([N+](=O)[O-])c1O`, for which the Potency entry was “inactive”.
For the compound `CCCCC(=O)Cl`, the Potency entry is “inactive”.
Same read-out and setting: to `COC(=O)C(C)N(C(=O)c1ccco1)c1c(C)cccc1C` (stereo not given) belongs “inactive”.
Take `COc1cnc(OC)n2nc(NS(=O)(=O)c3c(OCC(F)F)cccc3C(F)(F)F)nc12`: the Potency result was “inactive”.
Consider `COC1=CC(=O)O[C@@H](CCc2ccccc2)C1`, for which the Potency entry was “inactive”.
As to `O=C1C(Cl)C(CCl)CN1c1cccc(C(F)(F)F)c1` (stereo not given), the Potency result is “inactive”.
On the same count and under the same terms, to `ClC(Cl)C(Cl)Cl` belongs “inactive”; to `CCCCCCCC(=O)Cl`, “inactive”.
On the same count and under the same terms, to `O=[N+]([O-])c1cc([N+](=O)[O-])c2ccccc2c1` belongs “inactive”.
As to `CCCCCCCCCCCCN(C)C`, the Potency entry was “inactive”.
Consider `C=CC[C@]1(O)CC[C@H]2[C@@H]3CCC4=CC(=O)CCC4=C3C=C[C@@]21C`, for which the Potency result is “inactive”.
For `Cc1cccc2sc3nncn3c12`, the Potency result was “inactive”.
Still for that read-out and setting: in the case of `CCCCC(CC)COC(=O)OOC(C)(C)C` (stereo not given) it was “inactive”; in that of `CCOP(=O)(OCC)O/C(=C/Cl)c1ccc(Cl)cc1Cl`, “inactive”.
The same measure, in the same setting: to `CNNC` belongs “inactive”.
Regarding `C=C(Cl)CSC(=S)N(CC)CC`, the Potency entry is “inactive”.
The same measure, in the same setting: in the case of `O=C(CBr)Nc1ccc(Cl)cc1C(=O)c1ccccc1F` it was “inactive”; in that of `Nc1ccc(Cl)cc1C(=O)c1ccccc1F`, “inactive”; in that of `COc1ccc(C=O)cc1O`, “inactive”.
For the compound `C[C@]12C=CC(=O)C=C1CC[C@@H]1[C@@H]2CC[C@@]2(C)[C@H]1CC[C@]2(C)O`, the Potency entry was “inactive”.
In the case of `COc1cc(CC(C)N)c(OC)cc1Br` (stereo not given), the Potency result is “inactive”.
Turning to `N#CCCl`, the Potency result is “inactive”.
`CCCCCCCCCCCCCN1CC(C)OC(C)C1` (stereo not given): the Potency entry is “inactive”.
The same measure, in the same setting: in the case of `CCN(CC)c1c([N+](=O)[O-])cc(C(F)(F)F)c(N)c1[N+](=O)[O-]` it was “inactive”.
As for `Cc1cccc(OP(=O)(Oc2cccc(C)c2)Oc2cccc(C)c2)c1`, the Potency result is “inactive”.
The same measure, in the same setting: to `O=C(Nc1ccc2[nH]ccc2c1)c1cc2cc(F)ccc2n1Cc1cccc(F)c1` belongs “inactive”; to `CSc1ccc(C(=O)C(C)(C)N2CCOCC2)cc1`, “inactive”.
Consider `NC1=NC(=O)C(c2ccccc2)O1` (stereo not given), for which the Potency entry was “inactive”.
On to `COP(=S)(OC)Oc1c(Cl)cc(C)cc1Cl`, for which the Potency entry was “inactive”.
